According to PubChem BioAssay (NCATS):
Inconclusive results are not listed. Unmarked numbers belong to inactive results. Calls of active or inactive are those of the source. Calls follow the shape of the dose curve; as a rule, active = well fitted cell-killing curve with a large enough effect; inconclusive = small, poorly fitted or top-dose-only effect, or effect the other way; inactive = no such curve, though single readings can be large or run the other way.

Experiment: Quantitative High-Throughput drug screen in 47 multiple myeloma cell lines against the NCATS MIPE library collection: AMO1_DSMZ cell viability assay (AID 1918927; also: nearly all actives have a fitted effect of over 30% in size)
Details: AMO1 myeloma cells viability, CellTiter-Glo ATP luminescence, 48 h; series mostly up to 45.8 µM; viability, % of DMSO: at the top concentration
From the text: PI: Beverly A. Mock Ph.D.
Laboratory of Cancer Biology and Genetics,
Center for Cancer Research, National Cancer Institute,
National Institute of Health, Bethesda, Maryland
Drug resistance and disease progression are common in multiple myeloma (MM) patients, underscoring the need for new therapeutic combinations. […] We hypothesized that effective combinations would reduce MYC expression and enhance p16 activity. […] These preclinical data identify potentially useful drug combinations for evaluation in drug-resistant MM and reveal potential mechanisms of combined drug sensitivity.
Described herein is the primary MIPE qHTS used to cherrypick compounds. Validated compounds were then further tested for potential synergistic activiy.
[1] Peat TJ, Gaikwad SM, Dubois W, Gyabaah-Kessie N, Zhang S, Gorjifard S, Phyo Z, Andres M, Hughitt VK, Simpson RM, Miller MA, Girvin AT, Taylor A, Williams D, D'Antonio N, Zhang Y, Rajagopalan A, Flietner E, Wilson K, Zhang X, Shinn P, Klumpp-Thomas C, McKnight C, Itkin Z, Chen L, Kazandijian D, Zhang J, Michalowski AM, Simmons JK, Keats J, Thomas CJ, Mock BA. Drug combinations identified by high-throughput screening promote cell cycle transition and upregulate Smad pathways in myeloma. Cancer Lett. 2023 Aug 1;568:216284. doi: 10.1016/j.canlet.2023.216284. Epub 2023 Jun 24. PMID: 37356470; PMCID: PMC10408729.
SEQUENCE No. (e.g., 1, 2, 3, etc.); […] (e.g., Cells, Incubation, Reagent, etc.); VALUE and DESCRIPTION.
1; Cells; 5 uL; white, solid bottom 1536-well Greiner assay plate.
2; Compounds; 23 nL; Kalypsis pin tool (Wako USA) equipped with a 1536-well pin head to transfer to the assay plates.
3; Incubation; 48 hours; 37C incubation.
4; Reagent;5uL; CellTiter Glo (Promega).
5; Detector; 425V; Luminescence; Viewlux PerkinElmer.
NOTES (numbers refer to Sequence numbers above)
1. The cell-based screening methods employed in this study were like those previously published. Briefly, the corresponding myeloma cell lines were screened in 1,536-well plates with 500 cells, 5-uL per well for inhibition of cell viability (assessed by measuring ATP levels with CellTiterGlo).
2. NCATS MIPE 4.0 library of approved and investigational drugs were added using the Kalypsis pin tool. Wells treated with DMSO only for 100% viability and media only wells for 0% viability were used as controls.
3. The assay plates were covered and incubated for 48 hours in a 37C, 5% CO2 incubator with controlled humidity.
4. After 48 hours, CellTilter-GloTM luminescent substrate mix (Promega) reagent was added to the assay plate and plates we incubated for 5 min at room temperature.
5. Signal was measured as median relative luminescence units on a ViewLux (PerkinElmer) multiplate reader.
[1] Heske CM, Davis MI, Baumgart JT, Wilson K, Gormally MV, Chen L, Zhang X, Ceribelli M, Duveau DY, Guha R, Ferrer M, Arnaldez FI, Ji J, Tran HL, Zhang Y, Mendoza A, Helman LJ, Thomas CJ. Matrix Screen Identifies Synergistic Combination of PARP Inhibitors and Nicotinamide Phosphoribosyltransferase (NAMPT) Inhibitors in Ewing Sarcoma. Clin Cancer Res. 2017 Dec 1;23(23):7301-7311. doi: 10.1158/1078-0432.CCR-17-1121. Epub 2017 Sep 12. PMID: 28899971; PMCID: PMC6636827.
Potency is read from the fitted curve at half-maximal effect.

Row | SMILES | Potency | viability, % of DMSO [%]
1 | CC(C)Cn1cnc2c(N)nc3ccccc3c21 | 4.18 µM (active) | –
2 | CCn1cc(C(=O)O)c(=O)c2cc(F)c(N3CCNCC3)cc21 | – | 139
3 | Nc1nc(N)c2nc(CNc3ccc(C(=O)NC(CCC(=O)O)C(=O)O)cc3)cnc2n1 (stereo not given) | 0.0235 µM (active) | –
4 | CCOCC(O)COc1ccc(NC(=O)CC[S+](C)C)cc1 (stereo not given) | – | 94
5 | COc1cc2nc(N3CCCN(C)CC3)nc(NC3CCN(Cc4ccccc4)CC3)c2cc1OC | 7.43 µM (active) | –
6 | O[C@@H](CNC[C@H](O)[C@H]1CCc2cc(F)ccc2O1)[C@@H]1CCc2cc(F)ccc2O1 | 26.4 µM (active) | –
7 | CCCCc1oc2ccc(NS(C)(=O)=O)cc2c1C(=O)c1ccc(OCCCN(CCCC)CCCC)cc1 | 9.35 µM (active) | –
8 | O=NN(CCCl)C(=O)NC1CCCCC1 | – | 122
9 | COc1ccc(C(=O)CC(=O)c2ccc(C(C)(C)C)cc2)cc1 | 1.87 µM (active) | –
10 | CS(=O)(=O)c1ccc([C@@H](O)[C@@H](CO)NC(=O)C(Cl)Cl)cc1 | – | 98.2
11 | CC(=O)[C@H]1CC[C@H]2[C@@H]3CCC4=CC(=O)CC[C@]4(C)[C@H]3CC[C@]12C | – | 128
12 | N[C@@H](C(=O)N[C@@H]1C(=O)N2C(C(=O)O)=C(Cl)CS[C@H]12)c1ccccc1 | – | 109
13 | Cc1ccc(S(=O)(=O)N[C@@H](Cc2ccccc2)C(=O)CCl)cc1 | 13.2 µM (active) | –
14 | CC(C)C[C@H](NC(=O)[C@H](CCc1ccccc1)NC(=O)CN1CCOCC1)C(=O)N[C@@H](Cc1ccccc1)C(=O)N[C@@H](CC(C)C)C(=O)[C@@]1(C)CO1 | 0.0066 µM (active) | –
15 | CCOC(=O)[C@H](CCc1ccccc1)N[C@H]1CCc2ccccc2N(CC(=O)O)C1=O | 7.43 µM (active) | –
16 | CCN(CC)CCn1c(=O)c(Cc2ccc(OC)cc2)nc2ccccc21 | – | 108
17 | NC(=O)c1cccnc1 | – | 95.7
18 | CNS(=O)(=O)CCc1ccc2[nH]cc(C3CCN(C)CC3)c2c1 | 2.35 µM (active) | –
19 | Cn1nnc2c(C(N)=O)ncn2c1=O | – | 97.5
20 | Nc1ccc(S(=O)(=O)Nc2ccccn2)cc1 | – | 107

Row | SMILES | Potency | viability, % of DMSO [%]
21 | CCCCOc1ccc(CC(=O)NO)cc1 | 11.8 µM (active) | –
22 | Cc1nnc(NS(=O)(=O)c2ccc(N)cc2)s1 | 1.87 µM (active) | –
23 | O=C(O)c1ccc(-n2nc(-c3ccccc3O)nc2-c2ccccc2O)cc1 | 29.6 µM (active) | –
24 | CC(C)C1CCC(C(=O)N[C@H](Cc2ccccc2)C(=O)O)CC1 (stereo not given in full) | – | 86.4
25 | CC1=C(C(=O)O)N2C(=O)[C@@H](NC(=O)C(N)c3ccccc3)[C@H]2SC1 (stereo not given in full) | – | 134
26 | O=P(O)(O)C(O)(Cc1cccnc1)P(=O)(O)O | – | 121
27 | O=C(O)c1cccnc1 | – | 121
28 | CN(CCOc1ccc(CC2SC(=O)NC2=O)cc1)c1ccccn1 (stereo not given) | – | 87.9
29 | NNC(=O)c1ccncc1 | – | 107
30 | CC(C)OC(=O)OCOP(=O)(CO[C@H](C)Cn1cnc2c(N)ncnc21)OCOC(=O)OC(C)C | 20.9 µM (active) | –
31 | CN(Cc1cc(Br)cc(Br)c1N)C1CCCCC1 | – | 117
32 | COC(=O)Nc1nc2ccc(Sc3ccccc3)cc2[nH]1 | 0.833 µM (active) | –
33 | COc1cc(NCc2ccc3nc(N)nc(N)c3c2C)cc(OC)c1OC | 0.935 µM (active) | –
34 | O=c1cc(O)c(Cl)c[nH]1 | 2.64 µM (active) | –
35 | CCOC(=O)c1ccc(C#Cc2ccc3c(c2)C(C)(C)CCS3)nc1 | – | 92
36 | O=C(N[C@H](CO)[C@H](O)c1ccc([N+](=O)[O-])cc1)C(Cl)Cl | – | 135
37 | CC(=O)Oc1ccccc1C(=O)Nc1ncc([N+](=O)[O-])s1 | 13.6 µM (active) | –
38 | CC[C@H](NC(C)C)[C@H](O)c1ccc(O)c2[nH]c(=O)ccc12 | – | 135
39 | COc1ccccc1OCC(O)COC(N)=O (stereo not given) | – | 128
40 | Cc1cc(NS(=O)(=O)c2ccc(N)cc2)no1 | – | 116
